This is a sample that favours compounds with a hit; in the whole collection about 21% have one here.
Pf growth 96h – P. falciparum growth inhibition at 96 hour, primary screen for plastid delayed-death inhibitors; AID 504834; Potency, µM (series often up to 28.7 µM), for inactives: at the top dose activity change, negative = inhibition, hits mostly inhibitors; P. falciparum luciferase reporter growth, 96 h; hit rate 6.9% among 320,000; active means well fitted inhibition curve with a large enough effect; inconclusive means small, poorly fitted or top-dose-only effect, or another doubt; inactive means no such curve, though single readings can be large or run the other way; further: potency means the concentration at half of the fitted maximal effect; on the % scale 0 is the no-effect control and ±100 the full control effect
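P. falciparum expressing integrated firefly luciferase, in erythrocytes at 2% hematocrit, 0.05% parasitemia, incubated with compounds 96 h at 37 C, 5% CO2. Growth inhibition read as loss of luminescence; two-generation exposure targets delayed-death apicoplast inhibitors.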
Pf growth 48h – P. falciparum growth inhibition at 48 hours (one generation) | P. falciparum luciferase growth in erythrocytes, 48 h | Potency, µM (doses to about 28.7 µM), inactives show top-dose activity change, negative = inhibition, actives largely listed as inhibitors | hit rate 5.9% among 310,000 | AID 504832; active means well fitted inhibition curve with a large enough effect; inconclusive means small, poorly fitted or top-dose-only effect, or another doubt; inactive means no such curve, though single readings can be large or run the other way; further: potency means the concentration at half of the fitted maximal effect; on the % scale 0 is the no-effect control and ±100 the full control effect
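Read-out is firefly luciferase luminescence from an integrated reporter in P. falciparum, so falling signal marks reduced parasite growth. Infected erythrocytes were at 2% hematocrit and 0.1% parasitemia (final) in Albumax-supplemented RPMI 1640.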
Shiga inhibitor – inhibitors of Shiga toxin in Vero cells; Vero cells, Shiga toxin protein synthesis inhibition reporter; inhibition, % at 38.7 µM; hit rate 9.2% among 290,000; AID 2315; in the data active means inhibition mostly above about 28%, no sharp cut-off; inactive means mostly below about 43%; further: 0% is about no effect
CHX counter – counter-screen hit for Shiga toxin inhibitors, cycloheximide; cell reporter, cycloheximide protein synthesis inhibition counterscreen; max response, %; hit rate 12% among 300,000; AID 2314; in the data active means max response mostly above about 13%, no sharp cut-off; inactive means mostly below about 14%; further: read at 38.3 µM for the half of the compounds with a filed dose; 0% is about no effect
SARS PLP yeast – inhibitors of SARS-CoV papain-like protease in yeast; hit rate 0.19% among 330,000; S. cerevisiae expressing SARS-CoV PLpro, growth rescue; Potency, µM (highest dose often 32.9 µM), for inactives: at the top dose activity, positive = growth rescue, hits mostly activators; AID 485353; further: potency means the concentration at half of the fitted maximal effect; 0% is about no effect; nearly all actives have a fitted effect of over 55% in size
NS1 function inh – influenza NS1 inhibition | Potency, µM (highest dose often 46.1 µM), inactives show at the highest dose activity, positive = more growth | hit rate 0.4% among 270,000 | AID 2326; further: potency means the concentration at half of the fitted maximal effect; actives are rising curves; nearly all actives have a fitted effect of over 50% in size
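Growth recovery, yeast-based: influenza A NS1 expressed in S. cerevisiae causes slow growth, and suppressors are detected by OD600. The parent strain without NS1 is used as positive control.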
The depositor's hits bear a star; u = inconclusive; x = not tested or not shown; [ ] = another dose, or the depositor's remark. Unless noted, the call rests on the fitted dose curve.

SMILES	Pf growth 96h	Pf growth 48h	Shiga inhibitor	CHX counter	SARS PLP yeast	NS1 function inh
Cc1cccc(N2CCN(C(=O)Cn3nc(C)n4cccc4c3=O)CC2C)c1 (stereo not given)	43%	14%	-6	-1	6%	13%
CCOC(=O)CN1C(=O)COc2ccc(C(C)(C)C)cc21	0.47µM*	48%	15	-2	-2%	-14%
CN1CCCC(OC(=O)c2ccc(Cl)cc2)C1 (stereo not given)	-6%	-11%	-2	-2	1%	4%
COc1ccccc1NC(=O)C(C)Sc1nc(-c2ccccc2)cn1N (stereo not given)	-30%	u	x	x	-11%	x
CCOc1ccc(NC(=O)CN(C)C(=O)COc2cccc3c2OC(C)(C)C3)cc1OCC	u	13µM*	x	x	-8%	x
Cc1onc(-c2ccc(Cl)cc2)c1-c1ccnn1S(=O)(=O)c1cccc(C(F)(F)F)c1	3.3µM*	1.7µM*	2	-3	1%	1%
C[C@H](NC(=O)c1cccc([N+](=O)[O-])c1)C(=O)OCC(=O)c1ccccc1Br	x	x	x	x	-4%	x
COc1cc(N=Nc2c(O)c3ccccc3[nH]c2=O)c(OC)cc1N=Nc1ccccc1	2.3µM*	3.3µM*	17	13	1%	1%
CN(CCC1CCCCO1)C(=O)c1cc(COc2ccc(F)cc2F)on1 (stereo not given)	16%	-24%	44	21*	2%	-18%
CCOc1ccc(NC(=O)CN(C)C(=O)CCC2CCCCC2)cc1OCC	15µM*	u	x	x	-3%	x
Cc1ccc(CSCCC(=O)NCCC2=CCCCC2)cc1	14%	39%	21	23*	-30%	-14%
O=c1ccccn1CCOc1ccc(Cl)cc1	-28%	-5%	35*	33*	1%	1%
CCc1ccc(NC(=O)C(=O)N/N=C(\C)CC(=O)Nc2ccc(OC)cc2)cc1	2%	66%	21	2	-1%	-4%
O=C(Nc1ccc(Cl)cc1)OC1CN2CCC1CC2 (stereo not given)	36%	47%	42*	27*	0%	-3%
COc1ccc(-c2nc(C#N)c(NCc3ccc(F)cc3)o2)cc1OC	x	u	45	24*	4%	-17%
Cc1ccc(OCC(O)C(C)NC(C)C)c2c1CCC2 (stereo not given)	x	x	x	x	x	3%
CN(CC(=O)Nc1cccc(F)c1)C(=O)c1ccc2c(c1)OCCO2	67%	49%	x	x	-1%	x
CCn1cc(C(=O)N2CCN(c3cccc(Cl)c3)CC2)c2cc(OC)c(OC)cc2c1=O	x	x	-25	-3	-5%	13%
O=C(Nc1ccncc1)c1c(F)c(F)c(F)c(F)c1F	-26%	10µM*	3	-3	-9%	-13%
Cc1c(C(=O)N2CCN(c3ccc(F)cc3)CC2)sc2nc(-c3ccccc3)cn12	21%	21%	2	-2	1%	-9%
O=c1c2ccccc2nc2n1CCO2	13%	x	3	-2	-2%	1%
Cc1cc(NC(=O)c2cnn3c(C(F)F)cc(C4CC4)nc23)no1	u	-10%	-8	-1	4%	-4%
COc1ccc2[nH]cc(CCNC(=O)COc3ccc4ccc(=O)oc4c3)c2c1	13%	5%	2	1	-7%	24%
CCC(=O)Nc1cccc(-n2nnnc2SCC(=O)NCc2ccco2)c1	u	18%	29	8	1%	-7%
N#Cc1nc(Cc2ccccc2)oc1NCc1cccnc1	u	u	-6	-1	19%	5%
SMILES	Pf growth 96h	Pf growth 48h	Shiga inhibitor	CHX counter	SARS PLP yeast	NS1 function inh
c1ccc(-n2nnnc2-n2nnc3ccccc32)cc1	u	-7%	-19	-5	-1%	-3%
O=C(NCc1cccnc1)c1ccc(-c2cc3ccccc3oc2=O)cc1	u	41%	67*	39*	0%	1%
Cn1c(CNc2nc(-c3ccccc3)cs2)nnc1SCC(=O)OC1CCCCC1	u	2.3µM*	8	-3	7%	-10%
O=C(Cn1nnc(-c2ccccc2F)n1)NCc1ccco1	8%	46%	29	12	0%	-4%
Cc1cc(C(=O)N/N=C/c2cccs2)no1	20%	29%	58*	40*	-19%	-1%
CCOc1cc(-c2sc(Nc3cc(C)ccc3OC)n[n+]2-c2ccccc2)ccc1OC	u	u	x	x	-2%	x
O=C(O)CCC(CP(=O)(O)O)C(=O)O (stereo not given)	x	x	-6	-4	x	x
Cc1cccc(NC(=S)NCc2ccc3c(c2)OCO3)c1	-14%	3%	-15	-2	22%	-23%
CC(NC(=O)CN(C)S(=O)(=O)c1cccc2nsnc12)c1ccccc1 (stereo not given)	u	-8%	-11	-3	0%	-4%
Cc1nc2ccc(S(=O)(=O)NC(C(=O)NC3CCCC3)C(C)C)cc2s1 (stereo not given)	u	x	-6	-3	-2%	u
O=C1CC(C(=O)NC2CCCCC2)C(c2ccccc2)O1 (stereo not given)	29%	-12%	-9	3	-2%	-7%
O=[N+]([O-])c1ccc(N/N=C2/CCCCC2c2ccccn2)cc1 (stereo not given)	6%	-12%	15	-2	-83%	-23%
Oc1csc(Cc2nc(-c3ccccc3F)cs2)n1	-15%	122%	78*	47*	1%	x
COc1ccc(NCc2nnc(SCC(=O)c3ccc(OC)cc3)n2C)cc1	40%	u	28	34*	-19%	-13%
CC(=O)N1N=C(c2cccnc2)CC1c1ccccc1O (stereo not given)	u	3%	-4	1	-1%	-5%
O=C(C1=COCCO1)N(Cc1nnc(-c2ccccc2Cl)o1)C1CC1	u	u	x	x	-2%	x
CCN(CC)S(=O)(=O)c1ccc(N2CCN(C)CC2)c(NC(=O)CSCC(=O)Nc2cccc(C)c2)c1	u	17µM*	x	x	7%	x
Nc1c2c(nc3ccn(Cc4ccccc4)c(=O)c13)CCC2	2.9µM*	x	51	2	-19%	-58%
Cc1ccnc(-n2c(C)nc3ccccc3c2=O)c1	104%	71%	44	12*	18%	-10%
N#CCSc1nnc(-c2cccnc2)n1-c1ccccc1	-2%	18%	4	1	6%	2%
C=CCNC(=S)N/N=C/c1ccc(-c2ccc(OC)cc2)o1	u	5.2µM*	51	16	1%	2%
Oc1ccc(N2Cc3ccccc3C2)cc1	30%	-3%	15	20*	0%	u
COc1ccc(/C=N\Nc2ccccn2)c(OC)c1	6%	123%	43	39*	0%	-9%
NC(=O)C1CCN(c2nc(-c3ccc(C(F)(F)F)cc3)cs2)CC1	26%	u	x	x	x	x

Screening data from PubChem.
